Source: PubChem BioAssay
Compounds with a hit are over-represented: about 1.8% of the library has one in this group of screens.
PAX8 reporter: inhibitors of PAX8-driven TPO luciferase reporter, primary screen, RMG-I cells, single concentration; SteadyGlo, 24 h; inhibition, % at 12.6 µM; actives 1.2% (n = 360,000); AID 652154, 2013;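 active = mean replicate inhibition at least 60% with every replicate also reaching 60%; inconclusive = only one of the two criteria is met; inactive = mean below 60% and not all replicates reaching 60%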;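 also: luciferase light reporting Pax8 driven TPO promoter activity; plate controls were median of neutral control wells for no effect and mitoxantrone controls for full effect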
LGR2 antag: inhibitors of bursicon-induced LGR2 CRE-luciferase signal, primary screen, cell-based, HEK293, CRE-luciferase reporter, bursicon stimulation. Drosophila bursicon receptor LGR2 (rickets). bursicon-stimulated, 4 h. inhibition, % at 9.99 µM. actives 0.35% (n = 380,000). AID 720647, 2013;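 active = drop in luminescence signal, shown as inhibition above about 50% in the replicate tests, limit read from the data, passing the limit was not always enough; inconclusive = probably only some replicates passing the limit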;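 also: agonist challenge used bursicon conditioned medium at about half maximal strength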
F508del corr: F508del CFTR correction, initial screen, CFBE line, single point; CFBE cells, YFP halide quenching; stimulated with forskolin plus potentiator P3; % fluorescence drop versus neutral controls; activity (quench increase), % at 7.58 µM; actives 0.36% (n = 350,000); AID 720511, 2013;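 active = mean added fluorescence quench of at least 8% versus neutral control, with both replicates also reaching 8%; inconclusive = only one of the mean or replicate conditions met; inactive = mean below 8% and not both replicates reaching 8%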;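 also: cells transiently co-express mutant CFTR-F508del with the halide-sensitive YFP; corrector assay measuring rescue of mutant channel to the surface after 24 h compound exposure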
EWS-Fli block: EWS/Fli-driven NR0B1 reporter inhibitors, primary screen, A673 cells, NR0B1 luciferase, luminescence, MLPCN library; viability-normalised; inhibition, % at 12.6 µM; actives 0.67% (n = 350,000);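 active = mean inhibition of at least 50% after viability correction, with every replicate also passing that limit; inconclusive = mean reaches 50% but only one of two replicates passes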;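 also: firefly luciferase signal divided by Alamar Blue viability fluorescence both relative to DMSO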
* marks the source's active call; other numbers are inactive results; ? = inconclusive; . = no result given.

SMILES	PAX8 reporter	LGR2 antag	F508del corr	EWS-Fli block
COc1ccc(S(=O)(=O)N2CCN(c3ccccc3OC)CC2)cc1C(=O)N1CCCCC1	23	19	1	8
CCN(CC)S(=O)(=O)c1cccc(C(=O)Nc2cc(C)on2)c1	-23	-8	0	-1
COc1ccc(OC)c2c1C(=O)C(Cl)=C(Cl)C2=O	100*	90*	?	45
COc1ccc(C(=O)/C=C/C(=O)N(CC(=O)NC2CCCCC2)Cc2cccs2)c(O)c1	60	.	-1	64*
CO[C@@H]1CN(C)C(=O)c2cc(NC(=O)C3CCOCC3)ccc2OC[C@@H](C)N(C(=O)c2ccccc2)C[C@@H]1C	.	-6	-3	-10
N#C[C@H]1[C@@H](c2ccc(-c3cccc(F)c3)cc2)[C@@H](CO)N1C(=O)NC1CCCCC1	68*	33	-2	.
CCC(=O)NC1=C(Cl)C(=O)C(NC(=O)CC)=C(Cl)C1=O	86*	9	-6	25
C=CCNc1nc2cc(-c3ccccc3C)sc2c(=O)n1C	-10	-24	3	63*
CC(=O)N1c2ccc(S(=O)(=O)NCC3CCC(C(=O)NCc4ccc(C)cc4)CC3)cc2CC1C (configuration not stated)	-2	-16	-2	.
C[C@@H]1CCCCO[C@@H](CN(C)Cc2ccc(C(F)(F)F)cc2)[C@H](C)CN([C@H](C)CO)C(=O)c2cc(NC(=O)Nc3ccccc3)ccc2O1	78*	1	2	10
CC1CCC/C=C/C(=O)c2c(O)cc(O)cc2CC(=O)O1 (configuration not stated)	.	69*	-22	45
O=C(COc1ccc(/C=N/NC(=O)C(=O)N2CCCCCC2)cc1)Nc1ccccc1Cl	78*	5	-3	-41
CO[C@H]1CN(C)C(=O)c2cc(NC(C)=O)ccc2OC[C@H](C)N(C(=O)c2ccncc2)C[C@H]1C	.	4	8.4*	8
COc1cc(C2c3cc4c(cc3OC(N3CCOCC3)C2C)OCO4)cc(OC)c1OC(C)=O (configuration not stated)	-15	6	0	1
O=C(NCCCN1CCCC1=O)c1cc(S(=O)(=O)N2CCOCC2)ccc1Cl	6	-3	2	6
c1ccc(COc2ncnc3c2ncn3CCCN2CCN(Cc3cccc4ccccc34)CC2)cc1	7	45	-5	33
Cn1nc(CC#N)c2c(=N)n(N)cnc21	8	-14	2	-11
C[C@H]1CCCCO[C@@H](CN(C)C(=O)Nc2ccc(C(F)(F)F)cc2)[C@@H](C)CN([C@@H](C)CO)C(=O)c2cc(NS(=O)(=O)c3ccc(F)cc3)ccc2O1	-21	5	-1	-7
C[C@@H]1CN([C@@H](C)CO)C(=O)c2cc(NC(=O)Nc3ccc(F)cc3)ccc2O[C@@H]1CN(C)Cc1ccc(C(F)(F)F)cc1	70*	-6	0	11
CN(/N=C/c1ccc(O)cc1O)c1nc(-c2ccccc2)cc(-c2ccccc2)n1	158*	3	-5	16
O=C(/C=C/c1cccc(F)c1)N1CCc2ccccc21	-138	54*	.	.
COc1cc(/C=C2/CC/C(=C/c3ccc(O)c(OC)c3)C2=O)ccc1O	71*	-1	3	59*
CC1(c2ccc3ccccc3c2)CCC(=O)O1 (configuration not stated)	-35	-20	8.7*	-2
CC(C)(C)OC(=O)N[C@@H](Cc1ccccc1)C(=O)N[C@@H](CO)[C@H](O)[C@@H]1C[C@@H]1C(=O)N1CCCC1	-44	-7	1	-14
COc1ccc(CC(NC(C)=O)C(=O)NC2CCN(C(=O)Nc3ccccc3Cl)CC2)cc1OC (configuration not stated)	6	.	.	.
C[C@H]1ON(c2ccc(C(=O)OC(C)(C)C)cc2)[C@@H](c2ccc(O)cc2)[C@@H]1C(=O)N1C(=O)OC[C@@H]1c1ccccc1	-3	.	-2	2
COc1cccc(S(=O)(=O)N[C@@H]2C=C[C@@H](CC(=O)NCc3ccc(F)cc3)O[C@H]2CO)c1	3	16	0	1
C[C@H]1CN([C@@H](C)CO)S(=O)(=O)c2ccc(/C=C/c3ccccc3)cc2O[C@@H]1CN(C)C(=O)Nc1cccc(F)c1	62*	-10	4	21
Cc1c(C(=O)OCC(=O)N2CCCCC2C)oc2ccccc12 (configuration not stated)	-87	-67	-2	-32
